# Assay results: PubChem BioAssay (Tox21)
# Inconclusive results are not listed. Where a call stands in place of a potency, no number is given. A structure can be active in one record and inactive in another. Activity calls are given as the source filed them. Calls follow the shape of the dose curve; as a rule, active = well fitted cell-killing curve with a large enough effect in the repeat runs; inconclusive = weak or mixed curves, or effect the other way; inactive = no such curve, though single readings can be large or run the other way.
# Experiment: qHTS assay to identify small molecule agonists of the vitamin D receptor (VDR) signaling pathway - cell viability counter screen (AID 743224); also: potency is read from the fitted curve at half-maximal effect
# Settings: VDR-bla HEK293T viability, CellTiter-Glo luminescence, 16 h; series mostly up to 62.6 µM
# Summary of the method: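 VDR-bla cells, 4 h after plating, exposed to compounds for 16 h at 37C; viability then read in the same wells as CellTiter-Glo luminescence after 30 min at room temperature, following the bla FRET read.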
# Also: nearly all actives have a fitted effect of over 50% in size.
SMILES,Potency,"activity change, negative = cytotoxicity"
CCC(C)(C)C1CCC(O)CC1 (stereo not drawn),inactive,–
CC(CCc1ccc2c(c1)OCO2)NN (stereo not drawn),inactive,–
C1COCO1,inactive,–
CCCCCCCCCCCC(=O)[O][Sn]([CH2]CCC)([CH2]CCC)[O]C(=O)CCCCCCCCCCC,23.7 µM (active),–
CC(CCO)CCc1ccccc1 (stereo not drawn),inactive,–
CC1=NN(c2ccc(C(=O)O)cc2)C(=O)C1,inactive,–
C[N+](C)(C)CCOC(N)=O,inactive,–
C=CC(=O)NCOCC(C)C,inactive,–
NC(=O)Nc1ccc(Cl)c(Cl)c1,inactive,–
CO[C@H]1O[C@H](CO)[C@@H](O)[C@H](O)[C@H]1O,inactive,–
Brc1cc(-c2ccc(Br)c(Br)c2Br)cc(Br)c1Br,inactive,–
O=Cc1c(Cl)cccc1Cl,inactive,–
CCCCCCCCSCCO,inactive,–
CCC(=O)OC/C=C/c1ccccc1,inactive,–
C[Si]1(C)O[Si](C)(C)O[Si](C)(C)O1,inactive,–
Cc1oncc1C(=O)Nc1ccc(C(F)(F)F)cc1,38.9 µM (active) and inactive,–
Nc1c(I)cc(I)c(C(=O)N(CCC(=O)O)c2ccccc2)c1I,inactive,–
CCCCCCCCCCCCCCCCBr,inactive,–
NC(=O)Cn1c(=O)cc(CCN2CCN(c3nccc4sccc34)CC2)c2ccc(F)cc21,inactive,–
CC(C)(C)C(=O)O,inactive,–

SMILES,Potency,"activity change, negative = cytotoxicity"
CC1=CC(=O)CC(C)(C)C1(O)/C=C/C(C)=C\C(=O)O (stereo not drawn),inactive,–
C=CCCCCCCCCCCCCCCCC,–,7.44% [at 5.95 µM] (inactive)
CO/N=C1\CN(c2nc3c(cc2F)c(=O)c(C(=O)O)cn3C2CC2)CC1CN (stereo not drawn),inactive,–
CC(=O)OCC(=O)[C@@]12OC(C)(C)O[C@@H]1C[C@H]1[C@@H]3C[C@H](F)C4=CC(=O)C=C[C@]4(C)[C@@]3(F)[C@@H](O)C[C@@]12C,inactive,–
O=C(CCCCCCC(=O)Nc1ccccc1)NO,inactive,–
CCCCC(=O)O[C@]1(C(=O)CO)CC[C@H]2[C@@H]3CCC4=CC(=O)CC[C@]4(C)[C@H]3[C@@H](O)C[C@@]21C,inactive,–
CCCCC1C(=O)N(c2ccccc2)N(c2ccc(O)cc2)C1=O (stereo not drawn),inactive,–
Cc1nc2ccccc2s1,inactive,–
c1ccc(COCc2ccccc2)cc1,inactive,–
O=C(CCCCCCCCC#CI)Oc1ccccc1,inactive,–
O=C1OCCN1/N=C/c1ccc([N+](=O)[O-])o1,inactive,–
C[C@]12CCC(=O)C=C1C=C[C@@H]1[C@@H]2CC[C@@]2(C)[C@H]1CC[C@@]21CCC(=O)O1,inactive,–
CCOC(=O)N1CCC(n2c(=O)[nH]c3cc(Cl)ccc32)CC1,inactive,–
COc1cc2[nH]c(=O)[nH]c(=O)c2cc1OC,inactive,–
OC(CCCN1CCCCC1)(c1ccccc1)c1ccccc1,inactive,–
CCCc1c(OCCCOc2ccc(OCC(=O)O)cc2)ccc(C(C)=O)c1O,inactive,–
COc1cc2c(N3CCN(C(=O)Nc4ccc(OC(C)C)cc4)CC3)ncnc2cc1OCCCN1CCCCC1,inactive,–
O=C(/C=C/c1ccccc1)OCCCc1ccccc1,inactive,–
OC/C(Br)=C(\Br)CO,inactive,–

# Experiment: qHTS assay to identify small molecule antagonists of the vitamin D receptor (VDR) signaling pathway - cell viability counter screen (AID 743225)
# Settings: VDR-bla HEK293T viability, CellTiter-Glo luminescence, 16 h; series mostly up to 61 µM
# Summary of the method: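 Compounds were pinned onto VDR-bla HEK 293T cells together with 1-alpha,25-dihydroxyvitamin D3 at 3 nM final. After 16 h at 37C and 5% CO2 plus the reporter readout, cell viability was measured by CellTiter-Glo luminescence (30 min, room temperature).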
SMILES,Potency,"viability change, negative = cytotoxic"
CCC(C)(C)C1CCC(O)CC1 (stereo not drawn),inactive,–
CC(CCc1ccc2c(c1)OCO2)NN (stereo not drawn),inactive,–
C1COCO1,inactive,–
CCCCCCCCCCCC(=O)[O][Sn]([CH2]CCC)([CH2]CCC)[O]C(=O)CCCCCCCCCCC,inactive,–
CC(CCO)CCc1ccccc1 (stereo not drawn),inactive,–
CC1=NN(c2ccc(C(=O)O)cc2)C(=O)C1,inactive,–
C[N+](C)(C)CCOC(N)=O,inactive,–
C=CC(=O)NCOCC(C)C,inactive,–
NC(=O)Nc1ccc(Cl)c(Cl)c1,inactive,–
CO[C@H]1O[C@H](CO)[C@@H](O)[C@H](O)[C@H]1O,inactive,–
Brc1cc(-c2ccc(Br)c(Br)c2Br)cc(Br)c1Br,inactive,–
O=Cc1c(Cl)cccc1Cl,inactive,–
CCCCCCCCSCCO,inactive,–
CCC(=O)OC/C=C/c1ccccc1,inactive,–
Cc1oncc1C(=O)Nc1ccc(C(F)(F)F)cc1,inactive,–
Nc1c(I)cc(I)c(C(=O)N(CCC(=O)O)c2ccccc2)c1I,inactive,–
CCCCCCCCCCCCCCCCBr,inactive,–
NC(=O)Cn1c(=O)cc(CCN2CCN(c3nccc4sccc34)CC2)c2ccc(F)cc21,inactive,–
CC(C)(C)C(=O)O,inactive,–
CC1=CC(=O)CC(C)(C)C1(O)/C=C/C(C)=C\C(=O)O (stereo not drawn),inactive,–

SMILES,Potency,"viability change, negative = cytotoxic"
C=CCCCCCCCCCCCCCCCC,–,8.8% [at 6.95 µM] (inactive)
CO/N=C1\CN(c2nc3c(cc2F)c(=O)c(C(=O)O)cn3C2CC2)CC1CN (stereo not drawn),inactive,–
CC(=O)OCC(=O)[C@@]12OC(C)(C)O[C@@H]1C[C@H]1[C@@H]3C[C@H](F)C4=CC(=O)C=C[C@]4(C)[C@@]3(F)[C@@H](O)C[C@@]12C,inactive,–
O=C(CCCCCCC(=O)Nc1ccccc1)NO,inactive,–
CCCCC(=O)O[C@]1(C(=O)CO)CC[C@H]2[C@@H]3CCC4=CC(=O)CC[C@]4(C)[C@H]3[C@@H](O)C[C@@]21C,inactive,–
CCCCC1C(=O)N(c2ccccc2)N(c2ccc(O)cc2)C1=O (stereo not drawn),inactive,–
Cc1nc2ccccc2s1,inactive,–
c1ccc(COCc2ccccc2)cc1,inactive,–
O=C(CCCCCCCCC#CI)Oc1ccccc1,inactive,–
O=C1OCCN1/N=C/c1ccc([N+](=O)[O-])o1,inactive,–
C[C@]12CCC(=O)C=C1C=C[C@@H]1[C@@H]2CC[C@@]2(C)[C@H]1CC[C@@]21CCC(=O)O1,inactive,–
CCOC(=O)N1CCC(n2c(=O)[nH]c3cc(Cl)ccc32)CC1,inactive,–
COc1cc2[nH]c(=O)[nH]c(=O)c2cc1OC,inactive,–
OC(CCCN1CCCCC1)(c1ccccc1)c1ccccc1,inactive,–
Cc1cc(O)c2c(O)c3c(O)cccc3cc2c1,inactive,–
CCCc1c(OCCCOc2ccc(OCC(=O)O)cc2)ccc(C(C)=O)c1O,inactive,–
COc1cc2c(N3CCN(C(=O)Nc4ccc(OC(C)C)cc4)CC3)ncnc2cc1OCCCN1CCCCC1,inactive,–
O=C(/C=C/c1ccccc1)OCCCc1ccccc1,inactive,–
OC/C(Br)=C(\Br)CO,inactive,–
